Measurements reported in PubChem BioAssay AID940 (Emory University Molecular Libraries Screening Center, 2007).
Several values for one entry are separate records, joined by “and”; a condition that tells them apart may be missing. Equal values may be shown once. The campaign covered roughly 260,000 compounds. About 2,200 (0.85%) were called active.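 Rule for the calls: active = compounds whose cAMP rise, as percent of the full-agonist control response, exceeds 60; inactive = the rest.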 What follows is part of a selection rich in actives, with near analogues and random picks from the rest. Some compounds were tested as several samples or in several runs, with calls that do not always agree.

Target: Prostaglandin E2 receptor EP2 subtype (Homo sapiens) (UniProt P43116)
Test: modulation of human EP2 prostaglandin signaling – cell-based, HTRF cAMP, PGE2 stimulation, primary screen (AID 940);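 note: rat C6 glioma line stably carrying human EP2 under a CMV promoter; the protocol text gives 20 µM as final concentration; 100% = response of wells given 1 µM PGE2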
Details: EP2-expressing cells, cAMP HTRF FRET, PGE2 co-stimulation; at 25 µM; stronger effect = higher value

Chain of Prostaglandin E2 receptor EP2 subtype (Homo sapiens) (P43116 whole entry, looked up): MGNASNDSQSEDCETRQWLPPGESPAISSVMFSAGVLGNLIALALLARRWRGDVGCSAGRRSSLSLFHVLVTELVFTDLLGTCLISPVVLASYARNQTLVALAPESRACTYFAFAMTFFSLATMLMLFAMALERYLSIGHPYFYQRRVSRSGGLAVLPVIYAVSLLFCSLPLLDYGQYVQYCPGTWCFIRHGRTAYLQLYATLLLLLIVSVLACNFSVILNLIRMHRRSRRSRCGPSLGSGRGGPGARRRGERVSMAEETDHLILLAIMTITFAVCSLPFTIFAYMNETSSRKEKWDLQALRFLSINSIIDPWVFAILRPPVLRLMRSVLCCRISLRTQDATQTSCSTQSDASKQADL

induction, active:
C#CCN(N(C)c1ncc(C(F)(F)F)cc1Cl)S(=O)(=O)c1ccc2ccccc2c1 61.4%, O=C(Nc1ccccc1N1CCCCC1)c1ccc2nccnc2c1 87.1%, CSc1ncnc2sc(C)c(C)c12 68.5%, CC1(C)Cc2nc3sc4c(SCC(=O)NC(c5ccccc5)c5ccccc5)ncnc4c3cc2CO1 70.1%, O=C(CN1CCCCC1)N1c2ccccc2Sc2ccc(C(F)(F)F)cc21 66.5%, CC(C)NC(=S)NN=C1CCCCCCCCCCC1 68.3%, CCSc1nnc(-c2cc3c(s2)-c2ccccc2CC3)o1 63.3%, Cc1cccc2cc(CN(Cc3cccs3)Cc3nnnn3C3CCCCC3)c(=O)[nH]c12 70.9%, Fc1ccc(N2N=C(c3cccs3)CC2c2ccco2)c(F)c1 (stereo not given) 63.6%, CSc1nc2ccccc2c(=O)n1Cc1ccc(F)cc1 80.8%

induction, 46.2% (inactive) and 68.4% (active):
O=c1[nH]c(CSc2ncc(-c3ccc(F)cc3)n2Cc2ccco2)nc2ccccc12

induction, inactive:
COc1ccccc1NC(=S)N1CCC(NC(=O)C23CC4CC(CC(C4)C2)C3)CC1 -21% and -7.94%, CCCc1nc(SCC(=O)N2CCCC2)c2c(C)c(C)sc2n1 1.9%, COc1ccccc1-c1ocnc1C(=O)Nc1ccc(N2CCC(C)CC2)c(C(N)=O)c1 -7.54%, COc1ccccc1NC(=O)Cn1nc(C)n2c(cc3occc32)c1=O -27.1%, CC1CCCN(CC(=O)N2CCN(C(=O)CN3CCCC(C)C3)CC2)C1 (stereo not given) -44.2%, O=C(COC(=O)c1ccccn1)Nc1cccc2ccccc12 -6.19%, CCC(C)OC(=O)C(C)n1cnc2sc(C(=O)Nc3ccccc3OC)c(C)c2c1=O (stereo not given) -16.1%, CC(=O)C1CC(CC(=O)N[C@H](Cn2nnc3ccccc32)C(C)C)C1(C)C (stereo not given in full) -25.1%, COc1cccc(CN2CCN(C(=O)CCn3nnc4ccccc43)[C@@H](C)C2)c1 -13.9%, Cc1ccc(N(C(=O)Cn2nnc3ccccc32)C(C(=O)NC2CCCC2)c2ccsc2)cc1 (stereo not given) 20.6%, CCOc1ccc2nc(Nc3nc(C)c(C(C)=O)c(C)n3)nc(C)c2c1 -18.1%, C=COCCNC(=O)C1CCN(c2nc3ccccc3n2CC)CC1 -36.5%, Cc1ccc(CC(=O)NCc2ccco2)cc1 8.03%, Cc1ccc2cc(CN(Cc3ccccc3)C(c3nnnn3C3CCCCC3)C(C)C)c(=O)[nH]c2c1C (stereo not given) 45.6%, Cc1cc2nc(C(F)(F)F)cc(-c3cccs3)n2n1 19.1%, CCn1c(CSc2nc(C)cc(C)n2)nnc1SCC(=O)Nc1cccc(C(F)(F)F)c1 -10.6%, CCCc1nc(SCC(=O)Nc2ccc(S(=O)(=O)N(C)C)cc2)c2ccccc2n1 0.33%, COCCNC(=O)Cn1nc2c(C)cc3cc(C)cc(C)c3n2c1=O -32.1%, CCn1c(C)nnc1SCC(=O)Nc1ccc(Br)cc1 -1.86%, Cn1c(-c2ccc(F)cc2)cnc1SCC(=O)NCc1ccco1 -17% and -3.43%, Fc1ccc(CSc2nnc(-c3cc4c(s3)-c3ccccc3CC4)o2)cc1 1.98%, CC1=CC(C)(C)N(C(=O)CSc2nccn2C)c2cc(C)ccc21 43.9%, Cc1cccc2cc(CN(Cc3ccc4c(c3)OCO4)Cc3nnnn3C3CCCC3)c(=O)[nH]c12 42.4%, O=C(N1CCC(n2nnc3ccccc3c2=O)CC1)C1(c2ccccc2)CCCC1 -7.6%, CC1(C(=O)N(CC(=O)NCc2ccc(F)cc2)C2CCCC2)CC(=O)N=C2C=CC=CN21 (stereo not given) -9.59%, O=C(Nc1nnc(SCC(=O)N2CCCCC2)s1)c1ccco1 -9.97%, CC(C)n1c(SCC(=O)Nc2ccccc2N2CCCCC2)nc2c1c(=O)n(C)c(=O)n2C 9.15%, CC1CCCC(C)N1C(=O)[C@H]1C[C@@H](c2cccs2)NS(=O)(=O)N1C (stereo not given in full) -34.9%, Cc1nc(S(=O)(=O)c2ccc(Cl)cc2)c(N2CCCCC2)o1 -42.2%, COc1ccc(NCc2nnc(SCC(=O)Nc3ccc(C)cc3)n2C)cc1 8.87%, Cc1ccccc1C(=O)Nc1ccc(N2CCCCCC2)cc1 -79.9%, Cc1ccc(Nc2ccc(C(N)=O)cc2[N+](=O)[O-])cc1 -57.7%, Cc1cc(=O)n2c3c(cccc13)CCC2 1.93%, Cc1cc(C)c2[nH]c(=O)c(CN(Cc3ccco3)C(c3nnnn3C3CCCCC3)C(C)C)cc2c1 (stereo not given) 25.3%, CCCn1c(=O)[nH]c2c(C(N)=O)nc(-c3ccccc3F)nc21 -12.9%, CCOC(=O)c1c(-c2cccc(N)c2)cn2ccccc12 -32.9%, CCn1c(=O)oc2cc(S(=O)(=O)N3CCCN(C(C)=O)CC3)ccc21 -12.2%, Cc1ccccc1-n1c(SCC(=O)N2CCCCCC2)nnc1-c1cccnc1 -15.5%, COC(=O)Cn1c(C)nc2ccccc2c1=O 6.77%, Cc1sc2ncnc(NCC(=O)O)c2c1C 2.64%, OC[C@H]1O[C@@H](n2cnc3c(N[C@H]4CC5CCC4C5)ncnc32)[C@H](O)[C@@H]1O (stereo not given in full) 0.16%, O=C(c1ccn[nH]1)N1CCn2cc(C(F)(F)F)nc2C1 -3.08%, Cc1cc2c(cc3c(=O)n(CC(=O)N(Cc4ccncc4)C4CC4)nc(C)n32)s1 41.2%, CCOC(=O)C1=C(C)NC(=O)NC1c1ccccc1 (stereo not given) 19%, COc1ccc(C(=O)N2CCc3cc(OC)c(OC)cc3C2c2ccccc2)cc1OC (stereo not given) 24.2%, Cc1occc1-c1nn(C2CCN(S(=O)(=O)N(C)C)CC2)c(=O)o1 -53%, CCCNC(=O)C1COc2ccccc2O1 (stereo not given) -4.2%, CCC(c1nnnn1C1CCCC1)N(Cc1cccs1)Cc1cc2ccc(C)c(C)c2[nH]c1=O (stereo not given) 49%, COc1ccc(C2CC(c3cccs3)=NN2c2ccccc2)cc1 (stereo not given) 21.6%
